Our source for the Percent Effect values is ChEMBL document CHEMBL3988442, “University of Dundee, Small-Polar-MMV Screening Library” (2021).

For some of these results: Results with a measured potency or affinity are listed apart.

Design in all cases: scale not given: direction of the effect not stated beside the values
Assay [1] addresses Protein translocase subunit SecA (Escherichia coli (strain K12)) (UniProt P10408). Kind of assay: Assay to Identify E. coli SecA ATPase Inhibitors. Type of assay: functional. The conditions noted are these: 30 µM.
The target in assay [2] is T1, Ubiquitin-activating enzyme e1, putative (Leishmania donovani (strain BPK282A1)) (UniProt E9BSI1).
T1 sequence (whole entry): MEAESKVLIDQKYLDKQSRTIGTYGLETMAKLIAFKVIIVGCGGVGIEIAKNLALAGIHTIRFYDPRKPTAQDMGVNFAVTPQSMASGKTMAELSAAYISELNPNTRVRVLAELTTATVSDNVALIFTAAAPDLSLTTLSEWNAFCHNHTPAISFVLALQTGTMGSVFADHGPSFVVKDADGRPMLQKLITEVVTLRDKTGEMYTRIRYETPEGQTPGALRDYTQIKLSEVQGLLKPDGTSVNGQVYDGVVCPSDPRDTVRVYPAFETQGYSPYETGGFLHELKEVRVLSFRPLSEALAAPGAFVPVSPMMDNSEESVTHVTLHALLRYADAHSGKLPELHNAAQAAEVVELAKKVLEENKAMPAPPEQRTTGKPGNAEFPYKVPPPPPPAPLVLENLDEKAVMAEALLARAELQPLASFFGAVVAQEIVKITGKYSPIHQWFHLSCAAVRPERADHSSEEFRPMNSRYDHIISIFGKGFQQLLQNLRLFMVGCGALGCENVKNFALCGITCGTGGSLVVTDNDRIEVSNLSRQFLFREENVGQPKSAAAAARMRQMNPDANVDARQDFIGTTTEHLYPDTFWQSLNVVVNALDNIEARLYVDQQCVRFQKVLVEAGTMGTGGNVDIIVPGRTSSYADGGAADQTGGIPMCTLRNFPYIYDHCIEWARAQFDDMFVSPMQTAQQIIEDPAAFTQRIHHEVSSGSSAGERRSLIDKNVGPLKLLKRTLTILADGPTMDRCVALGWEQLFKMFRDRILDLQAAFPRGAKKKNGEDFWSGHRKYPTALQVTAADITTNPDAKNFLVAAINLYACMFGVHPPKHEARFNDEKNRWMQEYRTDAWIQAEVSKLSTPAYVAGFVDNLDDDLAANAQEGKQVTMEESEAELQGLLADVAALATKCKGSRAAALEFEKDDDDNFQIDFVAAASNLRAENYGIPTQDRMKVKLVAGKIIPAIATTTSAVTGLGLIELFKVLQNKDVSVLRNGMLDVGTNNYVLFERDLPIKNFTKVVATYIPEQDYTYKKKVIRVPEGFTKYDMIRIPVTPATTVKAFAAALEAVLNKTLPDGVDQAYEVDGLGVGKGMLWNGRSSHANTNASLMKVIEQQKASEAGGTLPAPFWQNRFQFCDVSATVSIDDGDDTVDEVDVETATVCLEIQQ
Kind of assay: Leishmania donovani Ubiquitin Activating Enzyme (LdE1). Type of assay: functional. As to conditions: 30 µM.

For assay [3], the target named is AMP-activated protein kinase, AMPK (Homo sapiens) (UniProt P54646+O43741+P54619+Q9UGJ0+Q9Y478+Q13131+Q9UGI9). Kind of assay: AMP-dependent Kinase enzyme assay. An in vitro enzyme assay that detects ADP turnover that is directly proportional to AMPK activity. This uses naive AMPK that is activated during the assay with MK-8722. Type of assay: functional. The conditions noted are these: 30 µM.

The target in assay [4] is Sialic acid-binding Ig-like lectin 9 (Homo sapiens) (UniProt Q9Y336). Kind of assay: Hs-Siglec9 ALPHAscreen SOP 20170721. As to conditions: 10 µM. (In general: In Alpha technology, singlet oxygen from a donor bead excites a nearby acceptor bead.)
Sialic acid-binding Ig-like lectin 9 (Homo sapiens), sequence (Q9Y336 whole entry): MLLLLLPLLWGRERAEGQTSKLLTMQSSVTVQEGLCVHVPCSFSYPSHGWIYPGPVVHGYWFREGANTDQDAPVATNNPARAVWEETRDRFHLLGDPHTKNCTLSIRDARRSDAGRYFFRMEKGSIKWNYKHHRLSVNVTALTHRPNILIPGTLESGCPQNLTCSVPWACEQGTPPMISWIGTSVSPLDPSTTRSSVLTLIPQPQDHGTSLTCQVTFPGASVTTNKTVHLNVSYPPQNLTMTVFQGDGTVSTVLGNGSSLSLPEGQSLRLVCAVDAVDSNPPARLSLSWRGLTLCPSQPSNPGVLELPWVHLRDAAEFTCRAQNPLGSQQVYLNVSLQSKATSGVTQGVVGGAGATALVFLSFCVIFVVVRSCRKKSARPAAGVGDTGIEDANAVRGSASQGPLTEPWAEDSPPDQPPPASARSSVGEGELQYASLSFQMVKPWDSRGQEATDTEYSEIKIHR
The subject of a further assay is Trypanosoma cruzi. Briefly: Trypanosoma cruzi phosphomannomutase and mannose-1-phosphate guanylyltransferase assay. Type of assay: functional. As to conditions: 10 µM.
The target in assay [5] is T2, Arginase-2, mitochondrial (Homo sapiens) (UniProt P78540).
T2 sequence (whole entry): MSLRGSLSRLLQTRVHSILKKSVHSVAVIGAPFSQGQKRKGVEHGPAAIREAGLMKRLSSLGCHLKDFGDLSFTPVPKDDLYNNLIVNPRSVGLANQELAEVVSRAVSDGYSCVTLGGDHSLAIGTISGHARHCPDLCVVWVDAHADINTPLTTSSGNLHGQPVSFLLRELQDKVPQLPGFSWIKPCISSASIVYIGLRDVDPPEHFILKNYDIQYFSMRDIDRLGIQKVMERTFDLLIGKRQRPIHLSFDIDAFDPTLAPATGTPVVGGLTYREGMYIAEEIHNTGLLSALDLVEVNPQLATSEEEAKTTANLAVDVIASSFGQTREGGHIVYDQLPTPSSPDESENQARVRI
Kind of assay: in vitro enzyme assay to detect the production of urea directly proportional to the activity of Arginase II. Note: in the data most compounds retested in dose-response had high values. It counts as functional. As to conditions: 33.3 µM.

In assay [6] the target is T3, Proteasome subunit beta (Trypanosoma cruzi) (UniProt O96673).
T3 sequence (whole entry): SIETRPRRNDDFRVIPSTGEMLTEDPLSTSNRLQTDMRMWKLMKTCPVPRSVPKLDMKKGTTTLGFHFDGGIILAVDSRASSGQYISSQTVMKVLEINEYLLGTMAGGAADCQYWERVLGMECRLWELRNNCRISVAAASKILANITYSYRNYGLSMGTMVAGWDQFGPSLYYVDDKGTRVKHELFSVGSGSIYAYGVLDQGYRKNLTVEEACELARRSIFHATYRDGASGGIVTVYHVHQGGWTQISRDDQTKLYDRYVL
Kind of assay: Trypanosoma cruzi proteasome chymotrypsin-like activity (TcProtChymo) assay. Note: in the data most compounds retested in dose-response had high values. As to conditions: 9.37 µM. Type of assay: functional.

The species named for the next assay is Homo sapiens. Kind of assay: To identify inhibition of the IFN signalling (Jak-Stat) pathway via expression of an eGFP reporter gene under the control of an IFN-stimulated response element (ISRE) containing MxA promoter. It counts as functional. As to conditions: 30 µM. In general terms: Reporter assays use an easily measured gene product as a stand-in for the process of interest.

The target in assay [7] is T4, Tyrosyl-tRNA synthetase, putative (Trypanosoma cruzi (strain CL Brener)) (UniProt Q4DSP6).
T4 sequence (whole entry): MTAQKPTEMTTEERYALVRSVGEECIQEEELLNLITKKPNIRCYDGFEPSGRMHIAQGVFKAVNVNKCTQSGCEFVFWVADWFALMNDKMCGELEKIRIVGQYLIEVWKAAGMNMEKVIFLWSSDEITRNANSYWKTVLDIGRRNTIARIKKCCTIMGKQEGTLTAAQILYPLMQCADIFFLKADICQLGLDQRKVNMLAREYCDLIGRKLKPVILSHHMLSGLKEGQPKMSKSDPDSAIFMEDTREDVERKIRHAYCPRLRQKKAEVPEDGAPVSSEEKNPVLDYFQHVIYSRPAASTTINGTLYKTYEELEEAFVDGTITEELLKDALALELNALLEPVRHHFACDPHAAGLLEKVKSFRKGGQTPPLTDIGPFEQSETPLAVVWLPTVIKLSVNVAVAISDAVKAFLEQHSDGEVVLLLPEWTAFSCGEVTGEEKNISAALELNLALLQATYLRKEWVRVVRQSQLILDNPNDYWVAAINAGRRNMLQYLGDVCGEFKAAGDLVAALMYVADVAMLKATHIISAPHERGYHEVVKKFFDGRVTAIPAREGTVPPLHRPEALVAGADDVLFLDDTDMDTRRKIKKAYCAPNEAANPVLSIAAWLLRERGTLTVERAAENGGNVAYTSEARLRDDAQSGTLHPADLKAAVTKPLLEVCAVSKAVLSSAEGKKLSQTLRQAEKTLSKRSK
Kind of assay: Trypanosoma cruzi tyrosyl tRNA synthetase (TcYRS) _High Tyrosine SOP. Note: in the data most compounds retested in dose-response had high values. Type of assay: functional. The conditions noted are these: 30 µM.

Assay [8] deals with T4, Tyrosyl-tRNA synthetase, putative (Trypanosoma cruzi (strain CL Brener)). Kind of assay: Trypanosoma cruzi tyrosyl tRNA synthetase (TcYRS) SOP. Type of assay: functional. As to conditions: 30 µM.
The target in assay [9] is Chromo domain-containing protein 1 (Saccharomyces cerevisiae (strain ATCC 204508 / S288c) (Baker's yeast)) (UniProt P32657). Kind of assay: ScCHD-1 Enzyme Inhibition Assay. Note: in the data most compounds retested in dose-response had high values. As to conditions: 30 µM. Type of assay: functional.
Chromo domain-containing protein 1 (Saccharomyces cerevisiae (strain ATCC 204508 / S288c) (Baker's yeast)), sequence (P32657 whole entry, the tested form may be a part): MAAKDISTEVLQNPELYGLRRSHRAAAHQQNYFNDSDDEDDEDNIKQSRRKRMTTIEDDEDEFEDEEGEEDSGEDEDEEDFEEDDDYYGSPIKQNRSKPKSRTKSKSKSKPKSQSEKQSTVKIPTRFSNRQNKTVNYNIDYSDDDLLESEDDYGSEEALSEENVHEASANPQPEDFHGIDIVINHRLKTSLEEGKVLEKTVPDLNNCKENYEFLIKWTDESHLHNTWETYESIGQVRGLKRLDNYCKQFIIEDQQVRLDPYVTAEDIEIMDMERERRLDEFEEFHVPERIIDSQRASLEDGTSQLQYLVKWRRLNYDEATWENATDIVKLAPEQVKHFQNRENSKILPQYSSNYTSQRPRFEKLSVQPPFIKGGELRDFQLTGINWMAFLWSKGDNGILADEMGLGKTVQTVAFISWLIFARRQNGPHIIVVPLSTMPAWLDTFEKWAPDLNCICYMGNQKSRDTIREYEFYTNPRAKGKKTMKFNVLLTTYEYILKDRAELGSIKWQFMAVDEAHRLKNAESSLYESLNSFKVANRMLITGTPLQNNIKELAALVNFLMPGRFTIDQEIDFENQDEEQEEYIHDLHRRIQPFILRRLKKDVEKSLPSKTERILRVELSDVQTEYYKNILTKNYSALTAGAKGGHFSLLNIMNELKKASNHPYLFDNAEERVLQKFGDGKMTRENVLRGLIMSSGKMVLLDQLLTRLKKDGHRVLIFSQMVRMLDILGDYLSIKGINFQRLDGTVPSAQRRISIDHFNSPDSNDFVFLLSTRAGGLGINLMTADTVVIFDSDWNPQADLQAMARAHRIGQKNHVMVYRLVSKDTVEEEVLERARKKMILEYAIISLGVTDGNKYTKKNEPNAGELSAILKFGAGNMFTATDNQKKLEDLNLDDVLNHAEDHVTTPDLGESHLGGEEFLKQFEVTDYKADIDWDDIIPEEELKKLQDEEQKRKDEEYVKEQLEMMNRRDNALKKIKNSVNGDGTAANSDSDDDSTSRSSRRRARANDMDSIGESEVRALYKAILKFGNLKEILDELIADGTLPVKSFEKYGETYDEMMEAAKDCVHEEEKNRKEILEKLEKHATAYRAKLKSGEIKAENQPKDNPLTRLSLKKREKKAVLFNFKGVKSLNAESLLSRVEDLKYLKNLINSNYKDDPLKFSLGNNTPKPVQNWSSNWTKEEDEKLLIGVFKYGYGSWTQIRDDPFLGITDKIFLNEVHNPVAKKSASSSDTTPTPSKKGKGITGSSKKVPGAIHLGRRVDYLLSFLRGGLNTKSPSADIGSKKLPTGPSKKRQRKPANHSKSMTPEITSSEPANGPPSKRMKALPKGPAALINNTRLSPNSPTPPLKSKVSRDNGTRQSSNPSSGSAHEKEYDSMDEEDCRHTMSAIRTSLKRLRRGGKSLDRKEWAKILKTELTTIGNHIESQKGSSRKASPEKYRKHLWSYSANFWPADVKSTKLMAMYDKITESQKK

Protein translocase subunit SecA (Escherichia coli (strain K12)), sequence (P10408 whole entry): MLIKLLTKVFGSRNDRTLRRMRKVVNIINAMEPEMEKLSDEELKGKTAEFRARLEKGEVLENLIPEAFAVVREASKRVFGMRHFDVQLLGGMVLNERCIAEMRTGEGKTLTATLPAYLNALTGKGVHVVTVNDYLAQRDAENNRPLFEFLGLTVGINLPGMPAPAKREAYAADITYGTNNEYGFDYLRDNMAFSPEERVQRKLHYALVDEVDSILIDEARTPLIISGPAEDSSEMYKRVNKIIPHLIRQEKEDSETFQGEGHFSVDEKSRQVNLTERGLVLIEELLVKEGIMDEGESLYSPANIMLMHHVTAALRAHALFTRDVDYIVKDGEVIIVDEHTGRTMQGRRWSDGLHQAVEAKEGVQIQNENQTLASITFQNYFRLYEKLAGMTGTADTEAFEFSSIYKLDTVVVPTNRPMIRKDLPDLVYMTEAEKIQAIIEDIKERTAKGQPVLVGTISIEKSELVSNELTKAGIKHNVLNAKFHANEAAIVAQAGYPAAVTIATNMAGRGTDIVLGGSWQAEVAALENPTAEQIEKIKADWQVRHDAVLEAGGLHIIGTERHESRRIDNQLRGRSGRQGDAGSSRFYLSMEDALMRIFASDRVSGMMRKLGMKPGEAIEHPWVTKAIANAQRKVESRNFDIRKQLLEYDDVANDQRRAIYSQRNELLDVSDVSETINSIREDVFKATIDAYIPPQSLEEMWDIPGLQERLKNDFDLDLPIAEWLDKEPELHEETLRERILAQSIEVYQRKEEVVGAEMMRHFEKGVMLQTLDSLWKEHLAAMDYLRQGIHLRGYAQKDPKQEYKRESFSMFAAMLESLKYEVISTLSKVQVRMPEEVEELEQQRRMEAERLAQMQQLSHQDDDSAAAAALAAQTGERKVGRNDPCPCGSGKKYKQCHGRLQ

In the case of `Cc1nc(CCC(=O)NC2CCC2)cc(C2CCNCC2)n1`, the Percent Effect in [1] was -4.77%; in assay [2], 26.7%; in assay [3] it was -4.67%; in [4] it was -2.25%; in the assay with Trypanosoma cruzi, 6.1%; in assay [5], -4.43%. Besides, the Percent Effect in assay [6] was 4.67%; in the assay filed under Homo sapiens, 3.41%; in assay [7], 4.25%; in assay [8], 19.2%; in assay [9], -7.72%.
Take `COCCN1C[C@@H](C)[C@@]2(COCCN(C(=O)c3cnc(C)cn3)C2)C1`: the Percent Effect in assay [1] is 0.144%; in assay [2] it was 10.7%; in assay [3], 6.23%; in [4], 3.86%; in the assay on Trypanosoma cruzi it was -3.28%; in assay [5] it was -21.3%. The Percent Effect in assay [6] is 12.7%; in the assay listed under Homo sapiens, -11.1%; in [7], -5.21%; in assay [8] it was 12.5%; in [9], -6.61%.
`Cc1nn(C)c(C)c1CNCc1ccc(N2CCOCC2)nc1`: the Percent Effect is -1.63% in assay [1]; 11.4% in assay [2]; 6.09% in assay [3]; -0.523% in assay [4]; 1.95% in the assay with Trypanosoma cruzi; -1.5% in assay [5]. Also, the Percent Effect in assay [6] was 10.6%; in the assay filed under Homo sapiens, 13.4%; in assay [7] it was 8.33%; in assay [8], 25.3%; in [9] it was -25.1%.
Regarding `COCCN1C[C@@H]2CN(Cc3cccc(F)c3)CCC[C@]2(C(=O)O)C1`, the Percent Effect is -4.38% in assay [1]; 0% in assay [2]; 0.729% in assay [3]; -3.33% in assay [4]; -4.24% in the assay with Trypanosoma cruzi; 1.94% in assay [5]. The Percent Effect in assay [6] is 8.53%; in the assay listed under Homo sapiens, 3.04%; in assay [7] it was -2.12%; in assay [8], -1.28%; in assay [9], -7.5%.
As for `CCc1n[nH]c(C2CN(C(=O)c3ccsc3)CCO2)n1` (stereo not drawn), the Percent Effect was -3.58% in assay [1]; 0% in assay [2]; 6.15% in assay [3]; 8.54% in [4]; -0.686% in the assay with Trypanosoma cruzi; 4.84% in assay [5]. Further, the Percent Effect was 6.39% in assay [6]; 4.84% in the assay listed under Homo sapiens; -2.86% in assay [7]; -2.35% in [8]; -13.8% in assay [9].
For `C[C@H]1C[C@@H]2CCN(C(=O)c3ccncn3)C[C@H]2O1`, the Percent Effect was -5.91% in assay [1]; 0% in assay [2]; -1.04% in assay [3]; -0.649% in assay [4]; 1.56% with Trypanosoma cruzi; 2.08% in assay [5]. The Percent Effect is 1.27% in assay [6]; -2.6% in the assay filed under Homo sapiens; 5.94% in assay [7]; 8.54% in [8]; -3.12% in assay [9].
In the case of `Cc1ccc(C(=O)NCCS(C)(=O)=O)c(=O)[nH]1`, the Percent Effect in assay [1] is -3.94%; in assay [2], 16.2%; in assay [3], -7.64%; in [4], -5.87%; with Trypanosoma cruzi it was 4.88%; in [5], 10.4%. Further, the Percent Effect in [6] was 16.1%; in the assay filed under Homo sapiens, 7.03%; in assay [7] it was 9.9%; in assay [8], 15.8%; in assay [9], -5.72%.
As for `Cc1cc(C)cc(-c2cccc(CC3(C(=O)O)CCOCC3)c2)c1`, the Percent Effect in [1] is -0.147%; in assay [2] it was 4.05%; in assay [3] it was 37.7%; in assay [4], 5.76%; with Trypanosoma cruzi it was -8.1%; in assay [5] it was -9.05%. For the same compound, the Percent Effect was 15.1% in [6]; 31.5% in the assay filed under Homo sapiens; -26.9% in [7]; -45.5% in [8]; -6.99% in assay [9].
